LANA-H2B inh – blocks KSHV LANA binding to histone H2A/H2B; Q9QR71; cell-free LANA-H2A/H2B peptide, fluorescence polarization; inhibition, % (test concentration not listed); 320,000 tested, 0.6% active; AID 2629; in the data active = inhibition mostly above about 10%, no sharp cut-off; inactive = mostly below about 6.7%
RTF Ca sens act – cardiac RTF calcium sensitization; P19429+P45379; IANBD-labeled TnC RTF fluorescence at EC20 calcium; 0% EC20 calcium, 100% full calcium; activation, % at 7.2 µM; 340,000 tested, 0.24% active;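 active = activation above the mean over all tested compounds plus 3 SD, cut at about 30% in these data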;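 note: rise in fluorescence read as greater calcium sensitivity of cardiac thin filaments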
LANA DNA inh – KSHV C-LANA DNA binding inhibition; 340,000 tested, 0.078% active; inhibition, % at 9 µM; AID 504423; MBP-C-LANA/FAM-LBS DNA binding, fluorescence polarization;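 active = highest replicate inhibition at or above 60% at 9 µM, even if other replicates fall short; inactive = all replicates below 60% inhibition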;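 note: 0% = neutral control wells and 100% = 4 µM acridine orange control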
RTF Ca sens inh – cardiac RTF calcium desensitization. P19429+P45379. IANBD-labeled cardiac RTF, Ca2+ fluorescence. inhibition, % at 7.15 µM. 340,000 tested, 0.12% active;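 active = inhibition above the mean inhibition of all tested compounds plus 3 SD, cut at about 17% in these data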;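 note: assay run at fixed EC70 calcium of 1.6 mM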
Keap1 Nrf2 FP – inhibitors of human Keap1-Nrf2 protein-protein interaction. Q14145. Keap1 Kelch-Nrf2 peptide fluorescence polarization, 1536-well. inhibition, % at 9.4 µM. 340,000 tested, 0.15% active. AID 504523; in the data active = inhibition above about 12%;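 note: human Keap1 Kelch domain with fluorescein labeled Nrf2 9mer peptide probe; 0% = neutral control wells and 100% = peptide positive control; higher means more block of Keap1 binding to Nrf2 peptide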
eLon inh – inhibits E. coli Lon protease | purified E. coli Lon protease, fluorescence polarization | 360,000 tested, 0.42% active | inhibition, % at 7.94 µM | P0A9M0; in the data active = inhibition above about 13%, passing the limit was not always enough;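 note: 0% = enzyme with probe and DMSO and 100% = no enzyme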
Target sequence (P0A9M0 whole entry, looked up): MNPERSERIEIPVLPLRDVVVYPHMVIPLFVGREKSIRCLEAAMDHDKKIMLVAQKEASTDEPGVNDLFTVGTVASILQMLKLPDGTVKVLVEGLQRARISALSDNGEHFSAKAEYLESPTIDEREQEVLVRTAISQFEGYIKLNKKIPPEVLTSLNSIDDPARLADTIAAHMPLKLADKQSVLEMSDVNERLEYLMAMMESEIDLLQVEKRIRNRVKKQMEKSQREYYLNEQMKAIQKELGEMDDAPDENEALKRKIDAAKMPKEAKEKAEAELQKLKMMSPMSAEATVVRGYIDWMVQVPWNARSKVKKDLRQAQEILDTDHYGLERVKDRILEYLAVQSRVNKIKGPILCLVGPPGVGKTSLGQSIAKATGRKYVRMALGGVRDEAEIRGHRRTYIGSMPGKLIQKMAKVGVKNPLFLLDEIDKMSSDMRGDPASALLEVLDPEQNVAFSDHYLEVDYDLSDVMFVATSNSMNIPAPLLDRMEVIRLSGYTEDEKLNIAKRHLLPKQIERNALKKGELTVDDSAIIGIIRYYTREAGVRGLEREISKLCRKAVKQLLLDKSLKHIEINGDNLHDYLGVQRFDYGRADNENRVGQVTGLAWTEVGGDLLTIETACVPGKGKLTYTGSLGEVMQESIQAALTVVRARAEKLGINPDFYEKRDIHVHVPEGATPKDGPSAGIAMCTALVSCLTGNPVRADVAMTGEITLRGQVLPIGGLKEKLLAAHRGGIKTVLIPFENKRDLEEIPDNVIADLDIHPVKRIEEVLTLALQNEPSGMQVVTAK
Numbers without * were called inactive; i = inactive; . = no result given; + = active, no number; ! = repeats disagree. Only some compounds are listed: those with a hit (about 1.3% of all), similar ones and a draw of the others.

SMILES | LANA-H2B inh | RTF Ca sens act | LANA DNA inh | RTF Ca sens inh | Keap1 Nrf2 FP | eLon inh
Cn1ccnc1Sc1ccc(C(N)=O)cc1[N+](=O)[O-] | 86* | 2 | 0 | -12 | -2 | -5
CCOc1ccc(C(=O)N/N=C/c2ccc(-c3ccc(S(=O)(=O)Nc4ncccn4)cc3)o2)cc1 | -2 | 0 | 1 | 0 | 6 | 12
CCOc1ccccc1OCCOc1ccc(F)cc1 | 26* | -1 | 0 | -6 | -1 | -3
Cc1cnc(NC(=O)c2c(-c3ccccc3)noc2C)s1 | -1 | -1 | -2 | 5 | -1 | -2
CC(=O)c1cccc(NC(=S)NC(=O)c2ccc(C)cc2Cl)c1 | 36* | 0 | -1 | -8 | 0 | -9
Cc1c(CN2CCC(CO)(CCOc3ccccc3)CC2)[nH]c2c(Cl)cccc12 | 17* | 0 | -1 | -1 | 1 | 3
CC(Oc1ccc2c3c(c(=O)oc2c1)CCCC3)C(=O)NCCN1CCOCC1 (stereo unspecified) | 11* | -6 | 1 | -6 | -4 | 10
COc1ccc(OC)c(-c2csc(NC(=O)CSc3ccc([N+](=O)[O-])cc3)n2)c1 | 2 | -9 | 1 | -1 | -6 | -2
CN1CCN(C(=O)c2ccc3c(c2)N(Cc2ccc(Cl)cc2)C(=O)c2ccccc2S3=O)CC1 (stereo unspecified) | -5 | 6 | -3 | -4 | -3 | -1
O=C(C1=C(O)C(=O)N(CCCN2CCOCC2)C1c1ccccn1)c1cc2ccccc2o1 (stereo unspecified) | 28* | 0 | -2 | -2 | -4 | -5
O=C(NCCCO)Nc1ccc2nc(-c3ccco3)c(-c3ccco3)nc2c1 | -4 | . | . | . | . | .
CCN(CC)S(=O)(=O)c1ccc(C)c(NC(=O)COC(=O)[C@@H]2CCCN2C(=O)c2cccs2)c1 | 15* | 4 | 1 | -1 | 4 | -7
CCCc1ccc(C(=O)CCC(=O)O)cc1 | + | 0 | -1 | -7 | -1 | -2
CS(=O)c1ccccc1O (stereo unspecified) | 39* | -6 | -1 | 0 | 6 | -2
CCn1c(O)c(/C=C2\C=NN=C2c2ccccc2)sc1=S | 15* | -5 | 1 | -3 | -7 | -14
COc1ccc(CCN2CC(C(=O)Nc3cc(F)ccc3F)CC2=O)cc1OC (stereo unspecified) | -3 | 9 | 1 | -1 | -2 | -17
NC(=O)c1ccc(NC(=O)COc2coc(CN3CCc4ccccc4C3)cc2=O)cc1 | -2 | 3 | -1 | 10 | -1 | -8
Cc1nc2ccccc2c(=O)n1CCc1ccccc1 | 5 | -4 | -2 | -7 | -1 | 5
COC(CNC(=O)c1ccc2c3c(onc13)-c1ccccc1C2=O)OC | 0 | 0 | -2 | -3 | 101* | 31
CCOc1ncccc1C(=O)N1CCCSC1=Nc1ccc(C(C)=O)cc1 | -2 | 0 | -1 | -3 | -2 | 10
CC1CCC/C(=C\Nc2ccc(O)cc2)C1=O (stereo unspecified) | -3 | 5 | -3 | -7 | -2 | 8
CCCn1nnnc1SCC(=O)NCc1cccs1 | 98* | 3 | 0 | -2 | -1 | -5
C[C@]12C(=O)N(c3ccc(F)cc3)C(=O)N1[C@H]1c3ccccc3OC[C@@H]1[C@H]2c1ccccc1 | -3 | -1 | 0 | -16 | -6 | -12
CC(=O)c1ccc(N2CCN(C(=O)c3nn(C)c4c3CS(=O)(=O)c3ccccc3-4)CC2)cc1 | 3 | -1 | -1 | -2 | -6 | 2
O=C(C(=O)N1CCN(c2cccc(Cl)c2)CC1)c1cn(CC(=O)N2CCOCC2)c2ccccc12 | -10 | -1 | 0 | -3 | -1 | -2
SMILES | LANA-H2B inh | RTF Ca sens act | LANA DNA inh | RTF Ca sens inh | Keap1 Nrf2 FP | eLon inh
CCS(=O)(=O)c1ccc2oc(SCC(=O)c3c(N)n(C4CC4)c(=O)[nH]c3=O)nc2c1 | 47* | -1 | 1 | -3 | 5 | -11
CNC(=O)COC(=O)c1cc(F)c(F)cc1Cl | 20* | 6 | 1 | -4 | -5 | 10
Cc1ccc(NC(=O)c2cc(S(=O)(=O)N3CCCCC3)ccc2N2CCOCC2)cc1S(=O)(=O)N(C)C | . | 83* | -1 | -110 | -2 | 6
C=CCSc1nnc(NC(=O)Cn2cnc3c2c(=O)n(C)c(=O)n3C)s1 | 78* | 8 | 1 | -9 | -6 | -1
O=C(CCNS(=O)(=O)c1ccc(Cl)cc1)N1CCN(c2ncccn2)CC1 | . | 13 | 1 | -10 | 2 | 11
N=c1c2c(-c3ccccc3)c(-c3ccccc3)n(Cc3ccco3)c2ncn1CCCn1ccnc1 | 2 | 4 | -1 | 4 | -3 | -11
O=C(O)Cn1cc(CN2CCOCC2)c2ccccc21 | 1 | 2 | 2 | 0 | -9 | -1
CC(C)Cc1ccc(CN2CCCC(NC(=O)c3cccc(-n4cnnc4)c3)C2)cc1 (stereo unspecified) | 53* | -9 | 0 | -6 | -6 | -1
CCOC(=O)N1CCN(Cc2nnc(-c3ccccc3C)o2)CC1 | 6 | 1 | 0 | 1 | 0 | 1
CCOC(=O)C(Cc1ccnc2ccccc12)=NO | . | -5 | 0 | -4 | 0 | 5
CCCC1OC23CCCCC2C(C#N)(C(=N)O3)C1(C#N)C#N (stereo unspecified) | -1 | 14 | 35 | -15 | 7 | 14
COc1cccc(CN2C(=O)[C@@H]3Cc4c([nH]c5ccccc45)C(C)(C)N3C2=O)c1 | -1 | -7 | 2 | -2 | 0 | 4
O=C(NC12CC3CC(CC(C3)C1)C2)c1ccc(-c2ccc(Cl)cc2)o1 | 3 | -7 | -1 | 4 | 1 | -9
O=C(/C=C/c1ccc(Br)o1)Nc1nccs1 | 19* | 12 | 3 | -7 | -4 | -4
O=C(CSc1ccccc1)NCC(c1ccco1)N1CCCCC1 (stereo unspecified) | 28* | -3 | 0 | 4 | -7 | 2
COc1ccc(N2CCN(CCCNC(=O)CCCn3c(=O)[nH]c4ccsc4c3=O)CC2)cc1 | -3 | -3 | 0 | 6 | -2 | -6
CN(C)c1ccc(C(=O)/C=C/c2cccnc2)cc1 | -1 | -3 | 2 | -11 | 3 | -1
CCOC(=O)C1=C(C)NC(C)=C(C(=O)OCC)C1C(=O)OCC(=O)N(C)C1CCS(=O)(=O)C1 (stereo unspecified) | 20* | 2 | 0 | 10 | 1 | 2
O=C(CN1C(=O)c2ccccc2C1=O)c1ccccc1 | -1 | 2 | 3 | -4 | -2 | -4
CN(CCCNC(=O)CSc1cc(=O)n(C)c2ccc(Cl)cc12)Cc1ccccc1 | 0 | 1 | 0 | -7 | 4 | -3
CN(C)S(=O)(=O)c1cccc(NC(=O)CCCc2nc3ccccc3c(=O)[nH]2)c1 | . | -3 | 1 | -18 | 0 | -1
CCCCn1c(O)c(/C=C2\C=NN=C2c2ccccc2)sc1=S | -1 | -18 | -2 | -3 | -5 | 14
CCOC(=O)CC1CCCCN1C(=O)CCCn1nnnc1CN1CCC(C)CC1 (stereo unspecified) | -4 | 2 | -1 | -15 | -3 | 0
CCOC(=O)C1CCN(C(=S)NC2CC3C=CC2C3)CC1 (stereo unspecified) | 21* | . | 0 | . | 1 | 4
Cc1cc(OCC(=O)Nc2ccccc2N2CCOCC2)c(C(C)C)cc1Cl | i | -2 | 5 | -4 | -6 | 1

Screens from PubChem BioAssay.
